# Assay results as given in article PMC5869772, “Quantitative profiling of BATF family proteins/JUNB/IRF hetero-trimers using Spec-seq”.
# Key:
# Assay in all cases: Spec-seq (EMSA and sequencing of bound and unbound bands); 100 nM BATFx-JUNB, 1 uM dsDNA library, 50 mM K acetate, 20 mM Tris-acetate, 10 mM Mg acetate, 100 ug/ml BSA, pH 7.9, 10% glycerol, 30 min on ice; native 9% PAGE at 4 C; low values mean tight binding
# Conditions in all cases: protein: recombinant;recombinant; tags: N-terminal mCherry-TEV, cleaved off;C-terminal 6His; copies: 1;1; dsDNA, one strand shown
# BATF;JUNB = molecular target: T1, BATF;JUNB (human;human, UniProt Q16520;P17275 1-125;148-347, |)
# T1 sequence 1: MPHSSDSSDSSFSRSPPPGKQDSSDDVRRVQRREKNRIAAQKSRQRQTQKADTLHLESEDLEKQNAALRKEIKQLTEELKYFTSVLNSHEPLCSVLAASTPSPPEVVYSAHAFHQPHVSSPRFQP
# T1 sequence 2: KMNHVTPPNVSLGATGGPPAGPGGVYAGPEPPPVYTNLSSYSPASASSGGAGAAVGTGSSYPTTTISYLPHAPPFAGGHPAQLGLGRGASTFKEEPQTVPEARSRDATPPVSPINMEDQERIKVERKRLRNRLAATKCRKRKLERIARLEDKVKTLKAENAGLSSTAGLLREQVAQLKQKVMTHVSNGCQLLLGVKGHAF
# Summary of the method: (§1)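 The protein, at 100 nM, was incubated with 1 μM double-stranded degenerate DNA library for 30 min on ice in NEB Cutsmart buffer with 10% glycerol, then resolved by native 9% PAGE at 4 °C. Excised bound and unbound bands were PCR-barcoded and Illumina-sequenced, and each sequence's relative binding energy in kT is −ln of its bound/unbound read-count ratio.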
# BATF2 (bZIP);JUNB = molecular target: T2, BATF2 (bZIP);JUNB (human;human, UniProt Q8N1L9;P17275 1-142;148-347, |)
# T2 sequence 1: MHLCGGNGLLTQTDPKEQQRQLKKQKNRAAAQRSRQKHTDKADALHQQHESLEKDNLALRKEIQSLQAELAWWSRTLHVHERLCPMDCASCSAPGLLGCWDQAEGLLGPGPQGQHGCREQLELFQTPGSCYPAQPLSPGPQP
# T2 sequence 2: T1 sequence 2
# Summary of the method: as §1
# BATF3;JUNB = molecular target: T3, BATF3;JUNB (human;human, UniProt Q9NR55;P17275 1-127;148-347, |)
# T3 sequence 1: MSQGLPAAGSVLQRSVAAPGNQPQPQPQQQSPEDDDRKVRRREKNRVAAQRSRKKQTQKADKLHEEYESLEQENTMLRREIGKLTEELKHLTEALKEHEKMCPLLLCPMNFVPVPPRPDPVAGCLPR
# T3 sequence 2: T1 sequence 2
# Summary of the method: as §1
Sequence,binding signal (BATF;JUNB) [kT],binding signal (BATF2 (bZIP);JUNB) [kT],binding signal (BATF3;JUNB) [kT]
GATAGTCTCATTTTCACCCCGTGAAATTAAGTCATTGTTCCATTACAGTATCTGT,-0.398,-0.048,-0.719
GATAGTCTCATTTTCACCCCGTGAAATGAGTGACTTGTTCCATTACAGTATCTGT,0.0645,0.827,0.384
GATAGTCTCATTTTCACCCCGTGAAAGGAGTCATTTGTTCCATTACAGTATCTGT,-0.0687,0.569,0.243
GATAGTCTCATTTTCACCCCGTGAAAATGAGTCATTGTTCCATTACAGTATCTGT,-1.25,-1.01,-1.35
GATAGTCTCATTTTCACCCCGTGAAATGACCTCATTGTTCCATTACAGTATCTGT,-0.305,0.217,-0.817
GATAGTCTCATTTTCACCCCGTGAAATTCAGTCATTGTTCCATTACAGTATCTGT,-0.317,0.285,-0.0636
GATAGTCTCATTTTCACCCCGTGAAATGAGTCCGTTGTTCCATTACAGTATCTGT,0.231,1.26,1.04
GATAGTCTCATTTTCACCCCGTGAAATAAGTCATTTGTTCCATTACAGTATCTGT,-0.248,0.152,-0.202
GATAGTCTCATTTTCACCCCGTGAAATGAGCCAATTGTTCCATTACAGTATCTGT,0.591,1.4,0.829
GATAGTCTCATTTTCACCCCGTGAAATAGAGTCATTGTTCCATTACAGTATCTGT,-0.357,0.163,-0.29
GATAGTCTCATTTTCACCCCGTGAAATGAGTCCATTGTTCCATTACAGTATCTGT,0.0398,1.1,0.51
GATAGTCTCATTTTCACCCCGTGAAATGACTCTTTTGTTCCATTACAGTATCTGT,0.109,0.673,0.524
GATAGTCTCATTTTCACCCCGTGAAATGAGTGAATTGTTCCATTACAGTATCTGT,0.0809,0.83,0.58
GATAGTCTCATTTTCACCCCGTGAAATGCGTCATTTGTTCCATTACAGTATCTGT,-0.941,-0.434,-1.03
GATAGTCTCATTTTCACCCCGTGAAATGAGTTAGTTGTTCCATTACAGTATCTGT,0.169,0.988,0.772
GATAGTCTCATTTTCACCCCGTGAAATTACTCATTTGTTCCATTACAGTATCTGT,-0.755,-0.323,-0.827
GATAGTCTCATTTTCACCCCGTGAAAGTGCGTCATTGTTCCATTACAGTATCTGT,-0.695,-0.267,-0.851
GATAGTCTCATTTTCACCCCGTGAAAAGACTCATTTGTTCCATTACAGTATCTGT,0.016,0.734,0.446
GATAGTCTCATTTTCACCCCGTGAAACTCAGTCATTGTTCCATTACAGTATCTGT,-0.328,0.236,0.0164
GATAGTCTCATTTTCACCCCGTGAAATGACCCAGTTGTTCCATTACAGTATCTGT,0.583,1.09,1.02
GATAGTCTCATTTTCACCCCGTGAAATAACGTCATTGTTCCATTACAGTATCTGT,-0.467,-0.287,-1.09
GATAGTCTCATTTTCACCCCGTGAAATTACGTCATTGTTCCATTACAGTATCTGT,-0.943,-1.14,-1.82
GATAGTCTCATTTTCACCCCGTGAAATGAGTCTATTGTTCCATTACAGTATCTGT,-0.119,1.33,0.647
GATAGTCTCATTTTCACCCCGTGAAAATAAGTCATTGTTCCATTACAGTATCTGT,-0.448,-0.0249,-0.395

Sequence,binding signal (BATF;JUNB) [kT],binding signal (BATF2 (bZIP);JUNB) [kT],binding signal (BATF3;JUNB) [kT]
GATAGTCTCATTTTCACCCCGTGAAAAGAGTCATTTGTTCCATTACAGTATCTGT,-0.155,0.416,0.137
GATAGTCTCATTTTCACCCCGTGAAATGACTCCTTTGTTCCATTACAGTATCTGT,0.0649,0.734,0.584
GATAGTCTCATTTTCACCCCGTGAAATGTGTCATTTGTTCCATTACAGTATCTGT,-0.52,-0.022,-0.44
GATAGTCTCATTTTCACCCCGTGAAACGACTCATTTGTTCCATTACAGTATCTGT,-0.317,0.616,0.267
GATAGTCTCATTTTCACCCCGTGAAATGACTGATTTGTTCCATTACAGTATCTGT,-0.224,0.321,0.106
GATAGTCTCATTTTCACCCCGTGAAATCACGTCATTGTTCCATTACAGTATCTGT,-0.743,-0.494,-1.33
GATAGTCTCATTTTCACCCCGTGAAAAAGAGTCATTGTTCCATTACAGTATCTGT,-0.185,0.233,0.0775
GATAGTCTCATTTTCACCCCGTGAAATGACGCAGTTGTTCCATTACAGTATCTGT,-0.301,0.363,-0.216
GATAGTCTCATTTTCACCCCGTGAAATGAGTCGATTGTTCCATTACAGTATCTGT,-0.215,1.01,0.391
GATAGTCTCATTTTCACCCCGTGAAATGAAGTCATTGTTCCATTACAGTATCTGT,-0.461,0.0362,-0.997
GATAGTCTCATTTTCACCCCGTGAAATGGAGTCATTGTTCCATTACAGTATCTGT,-0.329,0.239,-0.305
GATAGTCTCATTTTCACCCCGTGAAATGAGTGAGTTGTTCCATTACAGTATCTGT,-0.103,0.64,0.377
GATAGTCTCATTTTCACCCCGTGAAACGGAGTCATTGTTCCATTACAGTATCTGT,-0.207,0.313,0.06
GATAGTCTCATTTTCACCCCGTGAAATGAGTAACTTGTTCCATTACAGTATCTGT,-0.237,0.714,0.295
GATAGTCTCATTTTCACCCCGTGAAATGAGTCAATTGTTCCATTACAGTATCTGT,-0.554,0.156,-0.486
GATAGTCTCATTTTCACCCCGTGAAATGAGTTAATTGTTCCATTACAGTATCTGT,0.138,0.697,0.279
GATAGTCTCATTTTCACCCCGTGAAATTGGGTCATTGTTCCATTACAGTATCTGT,0.183,0.516,-0.0123
GATAGTCTCATTTTCACCCCGTGAAATGACGTTATTGTTCCATTACAGTATCTGT,-0.288,0.0695,-0.68
GATAGTCTCATTTTCACCCCGTGAAATTTAGTCATTGTTCCATTACAGTATCTGT,-0.725,-0.038,-0.503
GATAGTCTCATTTTCACCCCGTGAAATGTCTCATTTGTTCCATTACAGTATCTGT,0.287,0.93,0.725
GATAGTCTCATTTTCACCCCGTGAAATGATTCATTTGTTCCATTACAGTATCTGT,-0.784,-0.369,-0.839
GATAGTCTCATTTTCACCCCGTGAAATGACTCACTTGTTCCATTACAGTATCTGT,-0.778,-0.378,-0.943
GATAGTCTCATTTTCACCCCGTGAAAGAGAGTCATTGTTCCATTACAGTATCTGT,-0.0937,0.318,0.155
GATAGTCTCATTTTCACCCCGTGAAATGACTTAGTTGTTCCATTACAGTATCTGT,0.0125,0.47,0.28

Sequence,binding signal (BATF;JUNB) [kT],binding signal (BATF2 (bZIP);JUNB) [kT],binding signal (BATF3;JUNB) [kT]
GATAGTCTCATTTTCACCCCGTGAAATGAGGCACTTGTTCCATTACAGTATCTGT,0.813,1.32,1.29
GATAGTCTCATTTTCACCCCGTGAAATGATGTCATTGTTCCATTACAGTATCTGT,-0.738,-0.708,-1.63
GATAGTCTCATTTTCACCCCGTGAAATTGAGTCATTGTTCCATTACAGTATCTGT,-0.981,-0.804,-1.45
GATAGTCTCATTTTCACCCCGTGAAATGCCGTCATTGTTCCATTACAGTATCTGT,-0.311,0.122,-0.649
GATAGTCTCATTTTCACCCCGTGAAATGAGTCAGTTGTTCCATTACAGTATCTGT,-0.773,-0.0533,-0.715
GATAGTCTCATTTTCACCCCGTGAAAATTAGTCATTGTTCCATTACAGTATCTGT,-1.07,-0.658,-1.24
GATAGTCTCATTTTCACCCCGTGAAAACGAGTCATTGTTCCATTACAGTATCTGT,-0.809,-0.0168,-0.328
GATAGTCTCATTTTCACCCCGTGAAATCAGTCATTTGTTCCATTACAGTATCTGT,-0.312,0.249,-0.231
GATAGTCTCATTTTCACCCCGTGAAATGACCCACTTGTTCCATTACAGTATCTGT,0.593,1.04,0.927
GATAGTCTCATTTTCACCCCGTGAAATGACACAGTTGTTCCATTACAGTATCTGT,0.189,0.717,0.492
GATAGTCTCATTTTCACCCCGTGAAATGACTAACTTGTTCCATTACAGTATCTGT,-0.35,0.462,0.0773
GATAGTCTCATTTTCACCCCGTGAAATGACTCTATTGTTCCATTACAGTATCTGT,-0.0428,0.602,0.236
GATAGTCTCATTTTCACCCCGTGAAATGGCTCATTTGTTCCATTACAGTATCTGT,0.393,1.11,0.838
GATAGTCTCATTTTCACCCCGTGAAATGACTAATTTGTTCCATTACAGTATCTGT,-0.506,0.0427,-0.424
GATAGTCTCATTTTCACCCCGTGAAATGAGCCACTTGTTCCATTACAGTATCTGT,0.573,1.34,1.15
GATAGTCTCATTTTCACCCCGTGAAAGTAAGTCATTGTTCCATTACAGTATCTGT,-0.0818,0.203,-0.041
GATAGTCTCATTTTCACCCCGTGAAATGACGCACTTGTTCCATTACAGTATCTGT,-0.31,0.227,-0.203
GATAGTCTCATTTTCACCCCGTGAAATGAGTCATTTGTTCCATTACAGTATCTGT,-1.06,-0.903,-1.42
GATAGTCTCATTTTCACCCCGTGAAATGACCCATTTGTTCCATTACAGTATCTGT,0.311,0.823,0.67
GATAGTCTCATTTTCACCCCGTGAAAGTTAGTCATTGTTCCATTACAGTATCTGT,-0.763,-0.0778,-0.656
GATAGTCTCATTTTCACCCCGTGAAATGACTGACTTGTTCCATTACAGTATCTGT,-0.088,0.456,0.305
GATAGTCTCATTTTCACCCCGTGAAACTGTGTCATTGTTCCATTACAGTATCTGT,-0.318,0.116,-0.22
